# Compound activity: PubChem, The Scripps Research Institute Molecular Screening Center
# Shown are actives, neighbours in structure and some others; about 3.5% of the full set was active somewhere.
# GPR151 ag: human GPR151 activation; activation, % at 11.2 µM; hit rate 1% among 650,000; Q8TDV0; PathHunter beta-arrestin GPR151 cells, luminescence; in the data active = activation above about 4.9%;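 note: 0% = median of compound wells and 100% = cells with positive control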
# TEAD-YAP inh: TEAD-YAP interaction inhibition; HEK-TIYL cells, TEAD-Gal4/YAP UAS-luciferase luminescence; inhibition, % at 9.12 µM; hit rate 1.4% among 640,000; in the data active = inhibition above about 32%;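 note: 0% = median of test compound wells and 100% = reference inhibitor wells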
# MITF inh: blocks human microphthalmia-associated transcription factor; AlphaScreen MITF homodimerization, bead proximity signal; inhibition, % at 2.6 µM; hit rate 0.91% among 650,000; AID 1259374; in the data active = inhibition above about 50%;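 note: 0% = vehicle wells with protein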
# FBW7 act: human FBW7 E3 ligase activation, primary screen | Q969H0 | AlphaScreen FBW7–phospho-cyclin E peptide binding, activator screen | normalized activity (activation), % at 26.1 µM | hit rate 0.13% among 650,000 | AID 1259310; in the data active = normalized activity above about 1.9%;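 note: purified mutant Fbw7 with reduced substrate affinity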
# Target sequence (Q969H0 whole entry, looked up): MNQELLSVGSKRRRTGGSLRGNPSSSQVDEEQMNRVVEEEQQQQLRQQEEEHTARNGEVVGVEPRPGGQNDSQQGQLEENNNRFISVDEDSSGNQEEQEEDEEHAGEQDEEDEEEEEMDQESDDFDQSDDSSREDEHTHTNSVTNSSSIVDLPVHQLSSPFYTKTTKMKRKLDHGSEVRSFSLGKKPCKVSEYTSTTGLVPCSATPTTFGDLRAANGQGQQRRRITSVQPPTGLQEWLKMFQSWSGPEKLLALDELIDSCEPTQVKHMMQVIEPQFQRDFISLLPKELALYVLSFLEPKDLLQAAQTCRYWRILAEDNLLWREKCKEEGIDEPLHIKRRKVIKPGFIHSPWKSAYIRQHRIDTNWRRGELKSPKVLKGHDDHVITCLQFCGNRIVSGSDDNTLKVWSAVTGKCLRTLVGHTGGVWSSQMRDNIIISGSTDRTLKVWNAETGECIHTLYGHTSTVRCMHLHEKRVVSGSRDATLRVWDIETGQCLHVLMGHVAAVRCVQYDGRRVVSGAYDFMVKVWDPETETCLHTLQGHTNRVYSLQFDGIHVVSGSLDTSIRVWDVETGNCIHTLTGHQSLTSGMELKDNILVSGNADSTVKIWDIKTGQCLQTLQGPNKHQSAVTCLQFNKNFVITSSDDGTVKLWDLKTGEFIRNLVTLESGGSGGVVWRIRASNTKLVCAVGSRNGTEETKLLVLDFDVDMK
# MITF confirm: confirmation of human MITF inhibitors; shares compounds with MITF inh; AlphaScreen MITF homodimerization, biotin/His-MITF beads; inhibition, % at 2.6 µM; hit rate 16% among 4,700;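 active = inhibition above a cutoff derived from the DMSO control wells, cut at about 28% in these data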;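 note: 0% = MITF dimer wells with DMSO only; inhibitors lower the bead chemiluminescence by keeping MITF from dimerizing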
# AlphaScreen DR: AlphaScreen optical interference, dose response counter-screen | AlphaScreen optical interference counterscreen, cell-free | shares compounds with MITF inh | hit rate 6% among 480 | IC50, µM; call rule not given here
# AS interf ctr: AlphaScreen optical interference, counter-screen. LysRS AlphaScreen counterscreen, signal interference, triplicate. hit rate 7.6% among 4,700. shares compounds with MITF inh. inhibition, % at 2.6 µM. AID 1259376;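 active = inhibition above a cutoff derived from the DMSO control wells, cut at about 30% in these data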
# * hit, by the source's call; / = no result shown.
SMILES,GPR151 ag,TEAD-YAP inh,MITF inh,FBW7 act,MITF confirm,AS interf ctr,others
N[C@H]1CCC[C@H](C(=O)Nc2cccc3c(=O)[nH]cnc23)C1,0,3,54*,0,26,11,
Cc1ccc(CN2CCN(C(=O)c3cccnc3)CC2)cc1,-1,9,54*,0,-3,-6,
CN1CCN(CC(=O)Nc2nc3ccccc3s2)CC1,0,-15,51*,0,7,14,
c1ccc(C2CCC(N3CCN(C4CCCC4)CC3)CC2)cc1 (stereo unspecified),-1,3,19,0,/,/,
N#CC1=C(N)Oc2c(sc3ccccc23)C1c1ccccc1OC(=O)c1ccccc1Cl (stereo unspecified),1,-3,5,0,/,/,
COc1ccc(CN2CCN(C3CCCC3)CC2)c(OC)c1OC,1,-3,52*,0,1,9,
O=C(Nc1ccc2oc(-c3cc(Br)ccc3Cl)nc2c1)c1ccc([N+](=O)[O-])o1,1,14,6,0,/,/,
O=S(=O)(c1ccc(F)cc1)N1CCN(Cc2cccc(Cl)c2)CC1,1,1,60*,0,5,14,
CC(C)Nc1ncnc2c1c(-c1ccccc1)cn2-c1cccc(Cl)c1,-2,-37,-11,0,/,/,
CSc1ccccc1C(=O)NCc1ccccc1Cl,0,-3,12,0,/,/,
Cc1cccc(C(=O)N2CCN(c3oc(-c4ccc(Cl)cc4)nc3C#N)CC2)c1,0,1,75*,0,6,-3,
CCN(CC)CCN(C)Cc1ccc(NC(C)=O)cc1,1,5,64*,0,-7,-2,
COc1ccc2sc3ccccc3c(=O)c2c1,-5,-40,-16,1,/,/,
CCc1ccc2oc(-c3ccc(NC(C)=O)cc3)nc2c1,1,-70,6,1,/,/,
O=C1CCCN1C(=O)CN1CCOCC1,0,-9,53*,0,3,6,
O=[N+]([O-])c1ccc(Cn2nnnc2Oc2ccccc2)cc1,-2,12,20,0,/,/,
COC(=O)C(C)NC(=O)c1ccc(Cl)cc1Cl (stereo unspecified),1,1,8,0,/,/,
C=CCOC(=O)C[N+](C)(C)C/C=C/c1ccccc1,-1,0,0,0,/,/,
CCc1sc(C(=O)Nc2nc(C)cs2)cc1C,-1,-35,3,0,/,/,
CC(=O)Oc1ccc(N2C(=O)C3C(C2=O)C2(C)c4ccccc4C3(C)c3ccccc32)cc1 (stereo unspecified),1,-5,8,0,/,/,
COc1ccc(CN2CCN(Cc3ccncc3)CC2)c(OC)c1OC,0,10,62*,0,-2,-1,
CCOc1ccc(S(=O)(=O)Nc2ccc3oc(C)c(C(=O)OC(C)C)c3c2)cc1,-1,8,10,1,/,/,
CN(C)C1(CNCC(=O)Nc2ccc(F)cc2)CCCCC1,0,3,80*,0,-11,-2,
O=C1/C(=C/c2ccc(OCc3ccc(F)cc3)cc2)SC(=Nc2ccccc2)N1C1CCCCC1,0,-13,9,0,/,/,
COc1cc(CN2CCN(c3ccccc3F)CC2)c([N+](=O)[O-])cc1OC,0,-3,64*,0,12,6,
SMILES,GPR151 ag,TEAD-YAP inh,MITF inh,FBW7 act,MITF confirm,AS interf ctr,others
COc1ccc(CCN(CCC(=O)O)CCC(=O)O)cc1OC,-1,1,58*,0,-13,-3,
Cc1cc2c(c(=O)[nH]1)C(=O)O/C2=C\c1ccc(C)o1,-1,-1,55*,-1,70*,7,AlphaScreen DR=>6.9
CCOC(=O)C1CCCN(S(=O)(=O)c2cc(C(=O)Nc3ccc(CC)cc3)ccc2F)C1 (stereo unspecified),0,1,10,1,/,/,
CC(=O)N1CCN(Cc2cccc(Cl)c2Cl)CC1,1,-3,-5,0,/,/,
CCN1CCN(CCOc2ccc(Cl)cc2Br)CC1,-2,5,57*,0,9,14,
Cn1c(N2CCC(C(=O)Nc3ccc(N4CCOCC4)cc3)CC2)nc2ccccc21,0,-10,15,0,/,/,
O=C(c1cccc(F)c1)N1CCN(Cc2ccccc2Br)CC1,1,2,57*,0,22,16,
COc1ccc(N2C(C(C)=O)=NN(c3ccc(Cl)cc3)C2c2ccc(OCc3c(Cl)cccc3Cl)c(OC)c2)cc1 (stereo unspecified),0,-1,7,0,/,/,
O=[N+]([O-])c1ccccc1CN1CCN(CC2CC=CCC2)CC1 (stereo unspecified),0,-13,66*,0,-5,3,
N#C/C(=C(/O)COC(=O)c1cc2c(s1)CCC2)c1nc2ccccc2[nH]1,-1,10,87*,0,82*,3,AlphaScreen DR=>7.1
CC1CC(=O)c2cnc(N3CCN(Cc4ccccc4)CC3)nc2C1 (stereo unspecified),-1,-7,10,1,/,/,
COCCCNCCOCCOc1c(C)cc(C)cc1Cl,-2,5,52*,0,5,11,
O=S(=O)(O)c1ccc(N/N=C2\CCc3ccccc32)cc1,-1,16,67*,0,46*,-2,AlphaScreen DR=>6.5
COc1ccc(CNCc2ccccc2)cc1OC,1,2,-9,0,/,/,
COc1ccccc1Nc1nc(-c2cccc(NC(C)=O)c2)cs1,2,-67,-2,0,/,/,
O=C(Cc1cn(-c2ccc(NCCN3CCOCC3)nn2)c2ccccc12)NCCCN1CCCC1=O,1,-4,59*,0,5,2,
NC(=O)C1CCN(C(c2cccc(F)c2)c2sc3ncnn3c2O)CC1 (stereo unspecified),1,-7,8,0,/,/,
CC(C)NC(=O)C1CCN(Cc2ccccc2Cl)CC1,0,4,54*,0,-10,-6,
Cc1ccc(OCCOCCN2CCOCC2)c(Br)c1,0,-16,75*,0,7,3,
COc1cccc(S(=O)(=O)NCc2ccccn2)c1,-2,10,9,0,/,/,
Cc1ccc(S(=O)(=O)N2CCN(Cc3ccccc3Br)CC2)cc1,-2,6,61*,0,13,15,
COC(=O)CN1C(=O)S/C(=C/c2ccc([N+](=O)[O-])o2)C1=O,0,-11,62*,0,47*,4,AlphaScreen DR=>6.5
NC1(C(Cl)(Cl)Cl)Oc2ccccc2O1,0,-7,84*,-1,114*,25,AlphaScreen DR=>6.5
CCOc1ccc(OCCCN2CCN(C)CC2)cc1,2,-9,79*,0,-1,17,
CC(O)CNCCCOc1ccc(Cl)cc1C(C)(C)C (stereo unspecified),1,7,52*,0,-8,57*,
CCCCC(=O)Nc1cc2nn(-c3ccccc3)nc2cc1C,-2,-19,6,0,/,/,
COc1cc(N2CCN(S(=O)(=O)c3ccc(Cl)cc3)CC2)ccc1[N+](=O)[O-],0,-4,10,0,/,/,
O=C(N/N=C/c1ccc2c3c(cccc13)CC2)c1cccnc1,-1,-52,6,0,/,/,
CCOC(=O)c1c(-c2ccc(F)cc2)csc1NC(=O)CN1CCN(CC)CC1,-1,9,63*,0,5,14,
CC(C)N(C(=O)COC(=O)c1cc(-c2ccco2)nc2ccccc12)C(C)C,-1,-4,54*,0,45*,7,AlphaScreen DR=>6.8
